The text below walks through data of PubChem BioAssay (NCI).

Some test systems named below: HCT-15 colon; HT29 colon; SNB-75 CNS; SNB-19 CNS; U251 CNS; PC-3 prostate; SK-MEL-5 melanoma; UACC-62 melanoma; LOX IMVI melanoma; SK-MEL-28 melanoma; EKVX NSCLC; SN12C renal; UO-31 renal; TK-10 renal; ACHN renal; CAKI-1 renal; A498 renal; CCRF-CEM leukemia; MOLT-4 leukemia.
Experiment in all cases: NCI-60 one-dose screen, 48 h (100 = growth as untreated, 0 = no growth, -100 = all killed)
Details in all cases: 10 µM unless noted

Molecules are shown by their SMILES. The panel holds about 83,000 compounds, 20% with a hit somewhere; the sample as a whole holds those more often.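 Assay: single dose, 48 h. Readout: percent growth (0 = no net growth; negative = cell death). Active: <10.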 Values without a mark were called inactive. Active and inactive are the calls of the source.

For `CNC(=O)c1cnc(C)nc1-c1cc(C(C)(C)C)c(O)c(C(C)(C)C)c1`, the growth in the assay on HCT-15 colon was 103%; with HT29 colon it was 106%; in the assay with SNB-75 CNS, 67.6%; with SNB-19 CNS, 87.2%; with U251 CNS, 97.1%; with PC-3 prostate it was 89.3%. Also, the growth is 92.1% in the assay with SK-MEL-5 melanoma; 90.7% in the assay with UACC-62 melanoma; 110% in the assay on LOX IMVI melanoma; 107% in the assay with SK-MEL-28 melanoma; 92.6% with EKVX NSCLC; 100% with SN12C renal. The growth is 94.6% in the assay on UO-31 renal; 101% in the assay with TK-10 renal; 101% in the assay with ACHN renal; 96.8% with CAKI-1 renal; 112% in the assay with A498 renal; 106% with CCRF-CEM leukemia. In the assay with MOLT-4 leukemia, the growth was 95.7%.
Consider `CS(=O)(=O)N1CCN(Cc2cc3nc(-c4cccc5[nH]ncc45)nc(N4CCOCC4)c3s2)CC1`, for which the growth is 19.3% with HCT-15 colon; 11.4% with HT29 colon; -25.6% (active) with SNB-75 CNS; 34.9% with SNB-19 CNS; 34% with U251 CNS; 18.2% in the assay on PC-3 prostate. In addition, the growth in the assay on SK-MEL-5 melanoma is 33.5%; in the assay on UACC-62 melanoma it was -14.2% (active); with LOX IMVI melanoma, 15.5%; with SK-MEL-28 melanoma, 10.6%; with EKVX NSCLC it was 19.9%; in the assay with SN12C renal, 17.2%. Moreover, the growth in the assay with UO-31 renal was -14.7% (active); in the assay on TK-10 renal it was 0.78% (active); in the assay with ACHN renal, 6.84% (active); in the assay on CAKI-1 renal, 7.35% (active); in the assay with A498 renal it was -47.6% (active); in the assay with CCRF-CEM leukemia, 36.3%. In addition, in the assay with MOLT-4 leukemia, the growth was 12.3%.
For the compound `O=C(Nc1cccc([N+](=O)[O-])c1)c1ccc(Cl)c(Cl)c1`, the growth with HCT-15 colon was 93.2%; in the assay with HT29 colon, 78.3%; in the assay on SNB-75 CNS, -2.87% (active); with SNB-19 CNS, 53.5%; in the assay on U251 CNS, 62.4%; in the assay with PC-3 prostate it was 60.7%. Also, the growth was 89.4% in the assay on SK-MEL-5 melanoma; 74.4% in the assay on UACC-62 melanoma; 63.6% in the assay with LOX IMVI melanoma; 53.5% in the assay on SK-MEL-28 melanoma; 66.4% in the assay with EKVX NSCLC; 67.9% in the assay on SN12C renal. Further, the growth in the assay on UO-31 renal is 95.4%; in the assay with TK-10 renal it was 49.9%; in the assay on ACHN renal it was 49.8%; in the assay on CAKI-1 renal it was 86.4%; with A498 renal, 79.9%; in the assay on CCRF-CEM leukemia, 82.7%. Besides, the growth in the assay with MOLT-4 leukemia is 85.9%.
Consider `CNC(=O)c1ccc(Nc2ncc(C(F)(F)F)c(NCc3nccnc3N(C)S(C)(=O)=O)n2)cc1`, for which the growth with HCT-15 colon was 1.88% (active); in the assay on HT29 colon, -11.9% (active); with SNB-75 CNS, -44.7% (active); with SNB-19 CNS it was 7.45% (active); in the assay on U251 CNS, 1.49% (active); with PC-3 prostate, 10.5%. In addition, the growth is -49.5% (active) in the assay on SK-MEL-5 melanoma; -70% (active) with UACC-62 melanoma; 0.319% (active) in the assay on LOX IMVI melanoma; 1.14% (active) in the assay with SK-MEL-28 melanoma; -4.53% (active) in the assay on EKVX NSCLC; 5.6% (active) with SN12C renal. For the same compound, the growth in the assay with UO-31 renal is -6.92% (active); with TK-10 renal, -21.5% (active); in the assay on ACHN renal, 3.54% (active); in the assay with CAKI-1 renal it was 0.765% (active); in the assay on A498 renal, -42.2% (active); with CCRF-CEM leukemia it was 4.49% (active). The growth with MOLT-4 leukemia is -9.42% (active).
As to `CC(C)CC(=O)Nc1n[nH]c2c1CN(C(=O)C1CCN(C)CC1)C2(C)C`, the growth with HCT-15 colon was 78.8%; in the assay with HT29 colon, -1.54% (active); in the assay with SNB-75 CNS, -19.8% (active); in the assay with SNB-19 CNS, 11.5%; in the assay with U251 CNS it was 2.91% (active); with PC-3 prostate it was 16.1%. In addition, the growth in the assay on SK-MEL-5 melanoma was -35.7% (active); in the assay with UACC-62 melanoma it was -19.1% (active); with LOX IMVI melanoma it was 9.19% (active); in the assay on SK-MEL-28 melanoma it was 9.19% (active); in the assay on EKVX NSCLC, 57.8%; in the assay with SN12C renal it was 19.2%. Also, the growth in the assay with UO-31 renal is 80.9%; in the assay with TK-10 renal, 49.2%; with ACHN renal, 54.2%; with CAKI-1 renal, 39.8%; in the assay with A498 renal, 7.55% (active); in the assay on CCRF-CEM leukemia it was 7.27% (active). In the assay on MOLT-4 leukemia, the growth was 4.42% (active).
`C/C(=N\NC(=O)Cn1c(-c2ccc(S(C)(=O)=O)cc2)nc2ccccc21)c1ccc(Cl)cc1`: the growth in the assay with HCT-15 colon was 87.8%; in the assay on HT29 colon, 98.3%; with SNB-75 CNS it was 81.1%; in the assay on SNB-19 CNS, 93.4%; in the assay with U251 CNS it was 89.7%; in the assay with PC-3 prostate, 52.2%. The growth was 91.7% in the assay on SK-MEL-5 melanoma; 84.7% in the assay with UACC-62 melanoma; 100% with LOX IMVI melanoma; 113% in the assay with SK-MEL-28 melanoma; 101% with EKVX NSCLC; 97.4% in the assay on SN12C renal. Moreover, the growth with UO-31 renal is 66.1%; in the assay on TK-10 renal it was 109%; with ACHN renal, 93.6%; with CAKI-1 renal it was 91.9%; with A498 renal, 104%; with CCRF-CEM leukemia it was 77%. In addition, the growth with MOLT-4 leukemia was 79.7%.
With `O=C(O)c1ccc(Nc2ncc3c(n2)-c2ccc(Cl)cc2C(c2c(F)cccc2F)=NC3)cc1`, the growth in the assay on HCT-15 colon was 50.5%; in the assay on HT29 colon, 30.2%; in the assay with SNB-75 CNS, 48.8%; with SNB-19 CNS, 54.6%; in the assay with U251 CNS, 42.5%; in the assay on PC-3 prostate, 51.3%. Also, the growth with SK-MEL-5 melanoma was 60.6%; in the assay on UACC-62 melanoma, 51.6%; with LOX IMVI melanoma, 33%; with SK-MEL-28 melanoma, 75.1%; in the assay on EKVX NSCLC, 80.1%; in the assay with SN12C renal, 62.8%. The growth was 41.8% with UO-31 renal; 40.1% in the assay on TK-10 renal; 49% in the assay on ACHN renal; 47.6% with CAKI-1 renal; 25.3% in the assay with A498 renal; 36.6% in the assay on CCRF-CEM leukemia. In addition, the growth in the assay on MOLT-4 leukemia was 44.6%.
